The list is not random: actives were taken first. Their share in the collection is about 3.7%.
Bead autofluor: compound fluorescence in toxin protease inhibitor counterscreen; fluorescence intensity (concentration not given with the values); compound autofluorescence counterscreen, microsphere flow cytometry; stronger effect = higher value; AID 624483; 360,000 tested, 3.1% active; in the data active = fluorescence intensity above about 16000; inconclusive = no clear call, values can overlap the other calls
BoNT A protease: BoNT/A light chain protease inhibitors, primary screen, biochemical, flow cytometry, MLPCN library | AID 588499, 2011 | multiplex microsphere protease substrate cleavage | 360,000 tested, 0.17% active | inhibition, % at 10 µM | Botulinum neurotoxin type A light chain protease (Clostridium botulinum A str. ATCC 3502); note: plate controls were buffer without enzyme for full effect and enzyme alone for no effect
BoNT-F LC inh: BoNT/F light chain protease inhibitors, primary screen, biochemical, flow cytometry, MLPCN library; Multiplex microsphere protease cleavage assay; inhibition, % at 10 µM; 360,000 tested, 0.22% active; AID 588497, 2011; in the data active = inhibition above about 35%, passing the limit was not always enough; inconclusive = no clear call, values can overlap the other calls; note: plate controls were buffer without enzyme for full effect and enzyme alone for no effect
Anthrax LF inh2: Bacillus anthracis LF protease inhibitors, primary screen, biochemical, multiplex microsphere, MLPCN library; 360,000 tested, 0.12% active; inhibition, % at 10 µM; multiplex microsphere protease cleavage assay; note: plate controls were buffer without enzyme for full effect and enzyme alone for no effect
Target sequence (P15917 whole entry, looked up): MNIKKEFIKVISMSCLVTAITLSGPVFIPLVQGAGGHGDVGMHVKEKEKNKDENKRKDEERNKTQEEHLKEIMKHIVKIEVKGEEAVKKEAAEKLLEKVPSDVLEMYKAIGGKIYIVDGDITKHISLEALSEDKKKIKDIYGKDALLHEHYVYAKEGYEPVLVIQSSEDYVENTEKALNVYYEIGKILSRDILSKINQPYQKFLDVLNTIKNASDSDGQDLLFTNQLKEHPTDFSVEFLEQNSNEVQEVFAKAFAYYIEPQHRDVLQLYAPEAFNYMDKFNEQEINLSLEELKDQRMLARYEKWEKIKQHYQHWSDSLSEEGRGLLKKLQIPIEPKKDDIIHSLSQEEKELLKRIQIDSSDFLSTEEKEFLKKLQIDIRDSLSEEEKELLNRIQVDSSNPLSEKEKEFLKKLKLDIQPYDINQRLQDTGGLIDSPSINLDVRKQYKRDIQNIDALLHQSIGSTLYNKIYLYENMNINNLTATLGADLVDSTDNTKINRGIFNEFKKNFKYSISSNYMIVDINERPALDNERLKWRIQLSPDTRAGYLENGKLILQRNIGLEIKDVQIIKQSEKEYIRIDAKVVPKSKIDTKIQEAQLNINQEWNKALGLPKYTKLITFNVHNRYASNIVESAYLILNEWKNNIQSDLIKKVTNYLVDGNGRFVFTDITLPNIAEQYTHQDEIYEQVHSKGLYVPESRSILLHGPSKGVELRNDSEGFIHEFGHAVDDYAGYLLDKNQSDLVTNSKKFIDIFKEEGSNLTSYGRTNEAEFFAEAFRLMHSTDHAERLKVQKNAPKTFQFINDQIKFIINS
MazEF act: activators of E. coli MazEF toxin-antitoxin RNase, primary screen, biochemical, fluorescence, uHTS. FAM/BHQ RNA-DNA oligo cleavage fluorescence, 5 h. activation, % at 20 µM. 350,000 tested, 0.32% active; in the data active = activation above about 50%
Active calls of the source: *; ? = inconclusive; · = not tested or not shown; + = active, no number. Cut-off read from the data, not from the text of the source, unless noted: active = inhibition above about 30%; inconclusive = no clear call, values can overlap the other calls; inactive = below that.

SMILES	Bead autofluor	BoNT A protease	BoNT-F LC inh	Anthrax LF inh2	MazEF act
COc1ccc(CN(CC(=O)NC2CCCC2)C(=O)CCC(=O)Nc2nccs2)cc1	4101	1.3	2.5	-0.2	5.0
Cn1c(=O)n(C)c2cc(S(=O)(=O)N3CCCCC3)ccc21	3054	-0.4	13.1	0.5	7.5
CC(=O)Nc1ccc(NC(=O)COc2cccc3ccccc23)cc1	3810	-0.3	-4.2	-2.3	0.3
COc1ccccc1NC(=S)NCc1ccc2c(c1)cc(C)n2C	2036	33.4*	-119.8	-75.2	11.9
COc1ccc(NC(=O)C(CC(=O)O)Cc2ccc(Br)cc2)cc1 (stereo not given)	3959	-2.8	?	15.5	6.2
c1ccc(NC(=NCc2ccco2)c2ccccc2)cc1	6397	1.9	22.6	-2.7	1.0
O=[N+]([O-])c1cc(/C=N\Nc2nc(-c3ccccc3)cs2)ccc1O	4040	-0.4	-2.4	-11.1	-17.8
CCOC(=O)C1CCN(C(=O)c2sc3ncnc(N4CCC(C)CC4)c3c2C)CC1	16307*	?	1.9	-2.2	5.3
CC(NC(=O)c1ccc(Cl)s1)C1CCCO1 (stereo not given)	24646*	-2.4	-4.4	0.9	4.2
Cc1c(Cc2ccccc2)sc(NC(=O)c2ccco2)c1C(N)=O	5792	-0.4	-5.0	-0.2	0.1
COc1cccc(-c2csc(N3CCN(C(=O)Nc4ccc(F)cc4)CC3)n2)c1	3275	-0.1	14.5	-2.5	8.7
C=CCOc1ccc(/C=N/NC(=O)CC(=O)NC2CCCCC2)cc1	3818	0.7	-25.7	6.1	514.2*
O=C(O)c1ccc([N+](=O)[O-])c2c1C(=O)c1ccccc1C2=O	20562*	?	?	-49.2	2.6
C[C@@H]1CN([C@@H](C)CO)C(=O)CCCn2nncc2CO[C@@H]1CN(C)S(C)(=O)=O	3809	0.2	-4.4	-0.1	2.8
O=C1NCCN1C(=O)c1ccco1	22557*	-1.6	-2.5	-0.2	9.7
CCCC(C)(C)C(=O)N1CCC1(C)C(=O)Nc1cccc(OC)c1 (stereo not given)	4090	0.0	-4.9	-0.8	·
COc1ccccc1N1CCN(Cc2ccc(Br)o2)CC1	22305*	1.8	0.9	-2.6	2.7
CC1(C)C2([N+](=O)[O-])CN3CC1([N+](=O)[O-])CN(C2)C31CCCC1	17714*	?	-6.9	-1.9	2.4
COc1cc(C(=O)OCC(=O)NCCC2=CCCCC2)cc(OC)c1OC	5857	-2.1	-7.9	-0.7	2.2
COc1cc(C(=O)Nc2nc(OC)c(-c3ccccc3)c(OC)n2)cc(OC)c1OC	6250	0.3	-0.4	5.0	-1.5
Nn1c(SCc2cccc3ccccc23)nnc1-c1ccco1	22596*	-0.2	1.8	-2.3	2.6
COc1cc(NC(=O)c2c(F)c(F)c(F)c(F)c2F)c(OC)cc1Cl	21733*	1.5	1.2	-2.1	7.5
CC(=O)OC[C@H]1O[C@@H](Oc2cc3ccc(=O)oc3cc2OC(C)=O)[C@H](OC(C)=O)[C@@H](OC(C)=O)[C@@H]1OC(C)=O	3915	-0.1	-0.6	1.0	6.2
Cc1ccc(NC(=O)c2cccc(S(=O)(=O)N3CCN(c4ccc(F)cc4)CC3)c2)nc1	4668	-1.9	9.0	-1.6	4.4
Cc1cc(C)c(NC(=O)C(C)Sc2nc3ccc(N4C(=O)c5ccccc5C4=O)cc3s2)c(C)c1 (stereo not given)	16290*	?	0.4	-2.3	4.6
SMILES	Bead autofluor	BoNT A protease	BoNT-F LC inh	Anthrax LF inh2	MazEF act
CCCNC(=O)Nc1ccc2c(c1)N(C)C(=O)c1ccccc1S2	16271*	0.6	-3.3	-1.7	7.0
COc1cccc(N2C(=O)CC(N3CCC(C(N)=O)(N4CCCCC4)CC3)C2=O)c1 (stereo not given)	26152*	-7.6	-10.3	-2.9	-2.3
CC(=O)Nc1ccc(NC(=O)c2ccccc2N(Cc2ccccc2)S(C)(=O)=O)cc1	3828	-4.6	?	14.1	7.2
COc1ccc(C(=O)NCCS(=O)(=O)N2CCCC2)cc1	?	0.1	?	?	0.7
Cc1nn(CC(C)C)c(=S)[nH]c1=O	23998*	?	-6.3	-1.1	1.2
OC(c1ccccn1)C(O)c1ccccn1 (stereo not given)	3960	-0.8	-3.7	-5.8	13.8
Cc1ccc(OS(=O)(=O)c2ccc(N3C(=O)CCC3=O)cc2)cc1	6426	-2.3	1.6	-0.5	4.2
CCC(=O)Nc1ccc(-c2nnc(SCC(=O)Nc3nccs3)n2C)cc1	19859*	5.8	10.7	-2.9	3.4
C[C@H](CO)N1C[C@H](C)[C@@H](CN(C)S(C)(=O)=O)Oc2ccc(NS(=O)(=O)c3ccccc3)cc2C1=O	4190	-0.5	-1.9	2.3	5.0
Cc1c(NC(=O)c2ccc(N(C)S(C)(=O)=O)cc2)c(=O)n(-c2ccccc2)n1C	6194	-2.4	-15.2	-4.8	2.5
O=C(c1cccnc1)N1CCN(S(=O)(=O)c2ccc3ccccc3c2)CC1	16645*	0.1	1.1	-7.0	-0.5
C[C@H]1NS(=O)(=O)c2ccc(Br)cc2O[C@H]1c1ccccc1	3973	-0.2	-4.4	1.8	3.0
CC(=O)Nc1cccc(-n2nnc(SCC(=O)Nc3ccc(F)c(Cl)c3)n2)c1	16932*	-50.9	-294.4	-50.2	6.3
COc1cccc(-n2nnc3c(=O)n(CC(=O)N4CCC(C)CC4)cnc32)c1	8058	-0.8	-7.4	-1.6	3.7
CCCCCn1c(=O)[nH]c2cc(C(=O)NCCCN3CCCCC3CC)ccc2c1=O (stereo not given)	4806	3.8	8.5	-4.4	25.3
COCCCn1c(SCC(=O)N2CCCC(C)C2)nnc1-c1ccco1 (stereo not given)	21046*	-3.4	0.7	1.9	-6.6
CCCN1C(=O)CN(C2CCCCCC2)C(=O)C1c1ccc(C)cc1 (stereo not given)	23066*	-1.2	-1.5	1.7	-6.1
CN(CC(=O)NCc1ccco1)S(=O)(=O)c1ccc2c(c1)n(C)c(=O)c(=O)n2C	24204*	-3.2	-2.9	-2.5	8.6
CCn1c(SCc2nc(CC(=O)Nc3ccccc3OC)no2)nnc1-c1cccs1	22928*	-0.9	-2.1	-5.6	-1.7
COc1cccc(CNC(=O)C2CCN(c3nn4c(=O)cc(C)nc4s3)CC2)c1	6674	-3.7	-3.1	-1.9	6.9
CCCc1cc(Nc2cccc(OCC)c2)n2ncnc2n1	10725	0.5	-5.1	-2.1	-2.9
Cn1c(-c2ccc3c(c2)OCO3)cnc1NCc1ccccc1	22213*	2.2	4.8	-7.9	1.6
Cc1ccn(-c2ccc(NC(=O)c3cccs3)cc2)n1	5506	0.8	-4.2	-1.8	5.6
COc1ccc(CCNC(=O)CSc2nc3cc(Cl)ccc3o2)cc1OC	2453	-0.3	-3.1	-2.0	3.8
CC(C)(Oc1ccc(Cl)cc1)C(=O)Nc1ccncc1	3005	-0.1	-9.4	-2.4	2.0
Cc1ccc(/C=C2/NC(=O)N(Cc3ccccc3F)C2=O)s1	2658	9.8	1.9	1.6	85.8*
Cc1c(C(=O)Nc2ccc3c(c2)OCO3)sc2nc(-c3ccccc3)cn12	9656	-2.1	-20.5	-5.1	65.7*
COc1ccc(N(C)C(=O)C2CCCN2S(=O)(=O)c2cccc3nsnc23)cc1 (stereo not given)	5698	-0.2	-2.6	-0.8	7.9
